Here are results for 39 compounds from PubChem BioAssay.

Each structure is given as a SMILES string. The list shows a part of the results. Unmarked numbers belong to inactive results. The source made the active and inactive calls.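 Rule for the calls: active = inhibition above the primary screen's cutoff, its mean inhibition plus 3 SD (cut at about 35% in these data); inactive = the rest.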

For the test, the target named is Glutathione S-transferase omega-1 (Homo sapiens) (UniProt P78417). The test is described as follows: recombinant GSTO1 blockers, retest – biochemical, fluorescence polarization, triplicate, counter-screen for RBBP9 inhibitor project, confirmation (AID 2176).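 Note: loss of polarization as inhibitors block binding of rhodamine sulfonate ester activity probe; 0% = GSTO1 with DMSO and 100% = wells lacking GSTO1 enzyme.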 The note with it: recombinant GSTO1, probe fluorescence polarization; at 5.96 µM; hits give high values.
Sequence of Glutathione S-transferase omega-1 (Homo sapiens) (P78417 whole entry, looked up): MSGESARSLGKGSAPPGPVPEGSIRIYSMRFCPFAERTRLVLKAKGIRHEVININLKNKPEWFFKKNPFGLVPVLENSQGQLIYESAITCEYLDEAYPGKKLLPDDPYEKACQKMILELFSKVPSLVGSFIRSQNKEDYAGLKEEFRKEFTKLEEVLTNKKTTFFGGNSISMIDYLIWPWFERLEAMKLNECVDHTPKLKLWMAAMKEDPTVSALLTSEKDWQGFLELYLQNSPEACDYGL
Consider `Cc1cccc(N2CCN(c3ccc(NC(=O)/C=C\C(=O)O)cc3)CC2)c1`, for which the inhibition is 7.27%.

Consider `CC(C)(C)n1cnnc1Sc1ccc([N+](=O)[O-])cn1`, for which the inhibition was 28.1%.

Turning to `O=S(=O)(O)Oc1c[nH]c2ccccc12`, the inhibition was 51.2% (active).

For the compound `O=C1Nc2c(Br)cc(Br)cc2C1(O)N1CCOCC1` (centres undefined), the inhibition is 25.2%.

`O=C(Nc1cc(N2CCOCC2)ncn1)NC1(C(F)(F)F)Oc2ccc(Cl)cc2O1` (centres undefined): the inhibition was 8.59%.

`CCN(C(=O)COC(=O)c1cc(NS(=O)(=O)c2ccc(Cl)c([N+](=O)[O-])c2)ccc1O)C1CCCCC1`: the inhibition is 32.6%.

Take `O=C(OCC(=O)N1CCCC1=O)c1cc(S(=O)(=O)N2CCOCC2)ccc1Cl`: the inhibition was 1.2%.

For `O=c1c(/C=N/O)coc2ccc(Cl)cc12`, the inhibition was 4.5%.

For the compound `COC(=O)CCCC1=CC2=CC(=O)C(C)(OC(=O)c3cccs3)C(=O)C2=CN1CC1CC1` (centres undefined), the inhibition was 30.3%.

Turning to `C[n+]1ccccc1C1CCCC/C1=N\Nc1ccc([N+](=O)[O-])cc1[N+](=O)[O-]` (centres undefined), the inhibition is 6.21%.

Regarding `O=C(c1[nH]ncc1-c1ccc(Cl)cc1)C1CO1` (centres undefined), the inhibition was 79.6% (active).

`COc1ccccc1CCCNC(=O)C1CCC(=O)N(CCN2CCOCC2)C1` (centres undefined): the inhibition was 5.53%.

In the case of `Oc1ccc(CNc2ccccc2O)cc1`, the inhibition is 21.7%.

Consider `Cc1ccc(C(=O)N/N=C/c2sc(=O)n(Cc3cccc(C(=O)O)c3)c2Cl)cc1`, for which the inhibition was 48.3% (active).

Consider `O=C(CCl)NNc1cccc(Cl)n1`, for which the inhibition was 50% (active).

As to `Cc1[nH][nH]c(=O)c1C(c1ccc(-c2ccc(Cl)cc2)o1)c1c(C)[nH][nH]c1=O`, the inhibition was 22.6%.

As to `COCCN1C=C2C(=O)C(C)(OC(=O)C3CCCC3)C(=O)C=C2C=C1c1ccsc1` (centres undefined), the inhibition was 7.54%.

As to `Cc1ccc(SCC2=NNC(=O)C2)cc1`, the inhibition was 11.5%.

As for `NNC(=O)c1oc2nc(-c3ccccc3)cc(-c3ccco3)c2c1N`, the inhibition is 3.35%.

For the compound `COc1ccc(-c2csc(Nc3ccc(O)cc3)n2)cc1`, the inhibition was 7.69%.

For the compound `CCC1(CC)Cc2ccccc2-c2nc(CCl)[nH]c(=O)c21`, the inhibition is 94% (active).

For the compound `Oc1c(C=Nc2cccc3nsnc23)ccc2ccccc12`, the inhibition was 69.9% (active).

On to `O=C(O)c1cccc(NC(=S)N/N=C/c2c[nH]c3ccccc23)c1`, for which the inhibition was 54.5% (active).

On to `COC(=O)CCCC1=CC2=C(c3ccccc3)C(=O)C(C)(OC(=O)C3CCCC3)C(=O)C2=CN1c1ccc(OC)cc1` (centres undefined), for which the inhibition was 16.9%.

`O=C(c1cccnc1)N(c1cc2sc(=O)oc2c2ccccc12)S(=O)(=O)c1ccccc1`: the inhibition is 6.84%.

As for `CC1C(=O)Nc2ccccc2N1C(=O)c1ccc(F)cc1F` (centres undefined), the inhibition was 5.92%.

In the case of `COc1ccc2c(c1)OC(O)(C(F)(F)C(F)F)CC2=O` (centres undefined), the inhibition was 5.88%.

Take `O=C(CCl)Nc1cccc(CP(=O)(c2ccccc2)c2ccccc2)c1`: the inhibition was 90.4% (active).

Consider `COc1ccc(S(=O)(=O)N2CCOCC2)cc1NC(=O)CSc1ncnc2ccccc12`, for which the inhibition is 15.2%.

In the case of `CCOc1c(Br)cc(/C=C2\C(=O)N(CCC#N)N=C2C)cc1OC`, the inhibition is 3.85%.

On to `CCCc1nc2ccccc2c(=O)n1/N=C/c1ccc(O)c(O)c1`, for which the inhibition was 3.52%.

Regarding `COc1ccc(C(C(=O)NC2CCCCC2)N(C(=O)CCl)c2ccccc2Cl)cc1` (centres undefined), the inhibition is 45% (active).

As for `COC1=C(N2CCOCC2)C(=O)c2ccccc2C1=O`, the inhibition is 28.9%.

`COC(=O)c1ccc(CSc2nncn2N)cc1`: the inhibition is 1.78%.

Turning to `CC(=O)N(C1=C(Cl)C(=O)c2ccccc2C1=O)c1ccc(C(=O)O)cc1`, the inhibition was 77.8% (active).

Regarding `O=C(Cn1c(-c2ccccn2)nc2ccccc21)NCCN1CCOCC1`, the inhibition is 6.3%.

Regarding `O=c1cc(CCl)nc2scc(-c3ccccc3)n12`, the inhibition is 96.3% (active).

Regarding `CC1=CC(C)(C)Nc2ccc(OC(=O)CN3C(=O)C4CCCCC4C3=O)cc21` (centres undefined), the inhibition is 1.06%.

With `O=C(Cc1cc(=O)[nH][nH]1)N/N=C/c1ccccc1[N+](=O)[O-]`, the inhibition is 5.98%.
